Drawing on PubChem BioAssay, this text covers z-score for 35 compounds.

A number with no mark means an inactive call. Unless noted, no rule for the calls is given here.

The first assay can be described thus: P. aeruginosa biofilm formation inhibitors, primary screen, PAO1 strain, BacTiter-Glo luminescence, LB-PBS (AID 1144). The note with it: 12 h, higher = more signal.
On to `CCCCCCCCCCC(O)C1C=CC2C(=O)N(C)C(=O)C2N1NC(=O)OC(C)(C)C` (stereo not drawn), for which the z-score is 0.918.

With `NCCCCCNC(=O)[C@@H]1C[C@@H]2C(=O)NCC(=O)N2[C@@H]1c1cccc(OCCO)c1`, the z-score is 0.771.

For the compound `[N-]=[N+]=NCc1ccccc1[C@H]1OC(c2ccc(OCCCO)cc2)=N[C@@]1(CCS(=O)(=O)c1ccccc1)C(=O)N1CCCCC1`, the z-score is -0.705.

`CCOC(=O)C[C@H]1[C@H](OC(=O)c2ccccc2-c2ccccc2)[C@@H](NC(=O)c2ccc(-c3ccccc3)cc2)c2cc(OCCCO)ccc2N1C(=O)c1ccc2ccccc2n1`: the z-score is -0.437.

Turning to `CCCCCCc1nc(C2CC2)cc2c1[Si](C(C)C)(C(C)C)OC2`, the z-score is -0.486.

As to `O=C1C[C@@](C(=O)NCCN2CCOCC2)(c2ccc([N+](=O)[O-])cc2)[C@@H](c2ccc(CO)cc2I)N1C1CCCCC1`, the z-score was -1.36.

For `COC(=O)[C@@]1(Cc2ccc(OC)cc2)[C@H]2c3cc(C(=O)N4CCCC4)n(Cc4c(-c5ccccc5)noc4C)c3C[C@H]2CN1C(=O)c1ccccc1`, the z-score is -0.452.

Regarding `CC(C)(C)N1CC=CC23O[C@@H]4C=CCCOC(=O)C4[C@H]2C(=O)N(CCO)[C@@H]3C1=O` (stereo partly drawn), the z-score is -0.249.

`O=C1O[C@@H](c2ccccc2)[C@@H](c2ccccc2)N2[C@@H](c3ccccc3OCCO)[C@]3(C(=O)Nc4ccc(C#CCCO)cc43)[C@@H](C(=O)N3CCCCCCC3)[C@H]12`: the z-score was -0.163.

For `CO[C@]12C=C(Br)[C@@H](C[C@@H]1c1cccc(C)c1)[C@@]1(CO1)C2=O`, the z-score is -0.863.

For the compound `O=C1C2C=CC(C(O)c3ccccc3)N(Nc3ccccc3F)C2C(=O)N1c1ccccc1` (stereo not drawn), the z-score is 0.298.

For `CC[C@H]1C2=C3C(CC[C@H]4C(OCc5ccc(F)cc5C(F)(F)F)OC[C@](C)([C@@H]34)N(C(=O)OC(C)(C)C)C2)C(COC)C1COC` (stereo partly drawn), the z-score was 1.02.

For the compound `Cc1ccc(S[C@]2(C(=O)O)CC(=O)N(C3Cc4ccccc4C3)[C@@H]2c2ccc(CO)cc2)cc1`, the z-score was 0.0572.

For `COc1ccc(NC(=O)O[C@H]2[C@H](OC(=O)Nc3ccccc3)[C@@H](OC(=O)Nc3ccccc3)[C@@H](OC)O[C@@H]2CO)cc1`, the z-score is -1.81.

In the case of `CCCC[C@@H]1C[C@H]1[C@@H](NC(=O)Cc1ccccc1)c1ccc(-c2ccccc2)cc1`, the z-score is 1.65.

For `N#Cc1ccc(NN2C(C(O)c3ccc(F)cc3)C=CC3C(=O)N(c4ccccc4)C(=O)C32)cc1` (stereo not drawn), the z-score was -0.377.

In the case of `[N-]=[N+]=NCc1ccccc1C[C@]1(C(N)=O)N=C(c2ccc(OCCCO)cc2)O[C@H]1c1ccccc1`, the z-score is -1.02.

For `COCCCNC(=O)[C@@]1(Cc2ccccc2N=[N+]=[N-])N=C(c2ccc(OCCCO)cc2)O[C@H]1c1ccccc1`, the z-score was -1.31.

Take `CN(C)CCCNC(=O)[C@@H]1c2ccccc2C(=O)N(Cc2ccccc2Cl)[C@H]1c1ccc(CO)cc1`: the z-score is 0.388.

For `C=C(/C(=C/C[C@H](OC(=O)c1ccncc1)c1ccc(CO)o1)c1cc(C(=O)OC)ccc1OC)C(C)C`, the z-score is -0.742.

As to `C=CCC(OC(C)=O)[C@@H]1[C@@H](N(Cc2ccc(-c3cccc(C(F)(F)F)c3)o2)C(=O)c2ccc(-c3ccccc3)cc2)c2cc(OCCCO)ccc2N1C(=O)c1ccc2ccccc2n1` (stereo partly drawn), the z-score was -0.171.

Regarding `CCCCN1CC=CC23O[C@@H]4/C=C\CCC(C)OC(=O)C4[C@H]2C(=O)N(C(CO)C(C)C)[C@@H]3C1=O` (stereo partly drawn), the z-score is 0.524.

`[N-]=[N+]=Nc1ccccc1[C@H]1OC(c2ccc(OCCCO)cc2)=N[C@@]1(Cc1ccccc1)C(=O)N1CCCCC1`: the z-score is -0.21.

A further assay is described as follows: CREB reporter modulators without forskolin, primary screen, cell-based, PC12, CRE-LacZ reporter, unstimulated (AID 1145). The note with it: no forskolin, luminescence, 4.5 h, higher = more signal, called active from +8 up or from −8 down.
With `CC(C)Cc1ccc(CN2CC[C@@H](NC(=O)Nc3ccccc3)C2)cc1`, the z-score is 0.757.

With `CC(C)C[C@@H]1NC(=O)[C@@H]2C[C@H](C(=O)NCCCCN(C)C)[C@H](c3cccc(OCCO)c3)N2C1=O`, the z-score was -0.817.

Regarding `CC1CC/C=C\[C@H]2OC34C=CCN(C(C)C)C(=O)[C@H]3N(CCCCCCO)C(=O)[C@@H]4C2C(=O)O1` (stereo partly drawn), the z-score is -0.342.

On to `COc1ccc(CCNC(=O)[C@@]2(Sc3ccc(C)cc3)CC(=O)N(C3Cc4ccccc4C3)[C@@H]2c2ccc(CO)cc2)cc1`, for which the z-score was -0.698.

For `COc1ccc(-c2nc(-c3ccccc3)c3c(c2C)CO[Si]3(C(C)C)C(C)C)cn1`, the z-score is -0.607.

As for `CCCC[C@@H]1C[C@H]1[C@@H](NC(=O)c1cccs1)c1ccc(C(F)(F)F)cc1`, the z-score was 0.962.

As to `CN1C(=O)C2C=CC(C(O)c3ccc(F)cc3)N(Nc3ccccc3)C2C1=O` (stereo not drawn), the z-score is 0.0535.

In the case of `OCC1CC(c2ccccc2)=NO1` (stereo not drawn), the z-score is 0.312.

Take `COC1OC[C@]2(C)[C@H]3C4=C(CN2C(=O)OC(C)(C)C)[C@H](C)C(CO)C(CO)C4CC[C@@H]13` (stereo partly drawn): the z-score is 0.197.

In the case of `NCCCCCCNC(=O)[C@@H]1C[C@@H]2C(=O)N[C@@H](CCCCN)C(=O)N2[C@@H]1c1cccc(OCCO)c1`, the z-score is -0.26.

As to `CCOC(=O)C1=C[C@@H](c2ccccc2)N(S(=O)(=O)c2ccc(C)cc2)[C@H]1c1ccccc1Cl`, the z-score was -0.312.

In the case of `CCOc1cc(C(O)C2C=CC3C(=O)N(c4ccccc4)C(=O)C3N2Nc2ccc(C#N)cc2)ccc1O` (stereo not drawn), the z-score is -0.525.

As for `CCCCCCCCCCC(O)C1C=CC2C(=O)N(C)C(=O)C2N1NC(=O)OC(C)(C)C` (stereo not drawn), the z-score is 0.632.

Take `NCCCCCNC(=O)[C@@H]1C[C@@H]2C(=O)NCC(=O)N2[C@@H]1c1cccc(OCCO)c1`: the z-score is -0.667.

With `[N-]=[N+]=NCc1ccccc1[C@H]1OC(c2ccc(OCCCO)cc2)=N[C@@]1(CCS(=O)(=O)c1ccccc1)C(=O)N1CCCCC1`, the z-score was 0.0219.

For `CCOC(=O)C[C@H]1[C@H](OC(=O)c2ccccc2-c2ccccc2)[C@@H](NC(=O)c2ccc(-c3ccccc3)cc2)c2cc(OCCCO)ccc2N1C(=O)c1ccc2ccccc2n1`, the z-score is -0.686.

On to `CCCCCCc1nc(C2CC2)cc2c1[Si](C(C)C)(C(C)C)OC2`, for which the z-score is 1.59.

Consider `O=C1C[C@@](C(=O)NCCN2CCOCC2)(c2ccc([N+](=O)[O-])cc2)[C@@H](c2ccc(CO)cc2I)N1C1CCCCC1`, for which the z-score was 0.0279.

As to `COC(=O)[C@@]1(Cc2ccc(OC)cc2)[C@H]2c3cc(C(=O)N4CCCC4)n(Cc4c(-c5ccccc5)noc4C)c3C[C@H]2CN1C(=O)c1ccccc1`, the z-score was -0.185.

Regarding `CC(C)(C)N1CC=CC23O[C@@H]4C=CCCOC(=O)C4[C@H]2C(=O)N(CCO)[C@@H]3C1=O` (stereo partly drawn), the z-score was -1.44.

`O=C1O[C@@H](c2ccccc2)[C@@H](c2ccccc2)N2[C@@H](c3ccccc3OCCO)[C@]3(C(=O)Nc4ccc(C#CCCO)cc43)[C@@H](C(=O)N3CCCCCCC3)[C@H]12`: the z-score was 0.245.

As to `CO[C@]12C=C(Br)[C@@H](C[C@@H]1c1cccc(C)c1)[C@@]1(CO1)C2=O`, the z-score was 0.223.

For the compound `O=C1C2C=CC(C(O)c3ccccc3)N(Nc3ccccc3F)C2C(=O)N1c1ccccc1` (stereo not drawn), the z-score was 0.0707.

Take `CC[C@H]1C2=C3C(CC[C@H]4C(OCc5ccc(F)cc5C(F)(F)F)OC[C@](C)([C@@H]34)N(C(=O)OC(C)(C)C)C2)C(COC)C1COC` (stereo partly drawn): the z-score is -0.379.

In the case of `Cc1ccc(S[C@]2(C(=O)O)CC(=O)N(C3Cc4ccccc4C3)[C@@H]2c2ccc(CO)cc2)cc1`, the z-score is 0.001.

For `COc1ccc(NC(=O)O[C@H]2[C@H](OC(=O)Nc3ccccc3)[C@@H](OC(=O)Nc3ccccc3)[C@@H](OC)O[C@@H]2CO)cc1`, the z-score was 0.895.

On to `CCCC[C@@H]1C[C@H]1[C@@H](NC(=O)Cc1ccccc1)c1ccc(-c2ccccc2)cc1`, for which the z-score is 0.39.

Regarding `N#Cc1ccc(NN2C(C(O)c3ccc(F)cc3)C=CC3C(=O)N(c4ccccc4)C(=O)C32)cc1` (stereo not drawn), the z-score is 0.629.

Turning to `[N-]=[N+]=NCc1ccccc1C[C@]1(C(N)=O)N=C(c2ccc(OCCCO)cc2)O[C@H]1c1ccccc1`, the z-score was 0.101.

As to `COCCCNC(=O)[C@@]1(Cc2ccccc2N=[N+]=[N-])N=C(c2ccc(OCCCO)cc2)O[C@H]1c1ccccc1`, the z-score was 0.558.

Turning to `CN(C)CCCNC(=O)[C@@H]1c2ccccc2C(=O)N(Cc2ccccc2Cl)[C@H]1c1ccc(CO)cc1`, the z-score was -0.206.

For the compound `C=C(/C(=C/C[C@H](OC(=O)c1ccncc1)c1ccc(CO)o1)c1cc(C(=O)OC)ccc1OC)C(C)C`, the z-score is 0.621.

Consider `C=CCC(OC(C)=O)[C@@H]1[C@@H](N(Cc2ccc(-c3cccc(C(F)(F)F)c3)o2)C(=O)c2ccc(-c3ccccc3)cc2)c2cc(OCCCO)ccc2N1C(=O)c1ccc2ccccc2n1` (stereo partly drawn), for which the z-score is 0.222.

Take `CCCCN1CC=CC23O[C@@H]4/C=C\CCC(C)OC(=O)C4[C@H]2C(=O)N(C(CO)C(C)C)[C@@H]3C1=O` (stereo partly drawn): the z-score is -0.895.

With `[N-]=[N+]=Nc1ccccc1[C@H]1OC(c2ccc(OCCCO)cc2)=N[C@@]1(Cc1ccccc1)C(=O)N1CCCCC1`, the z-score was 0.722.
